Results published in PubChem BioAssay (NCATS).
Records with an inconclusive call do not appear. The source made the active and inactive calls. Calls follow the shape of the dose curve; as a rule, active = well fitted inhibition curve with a large enough effect; inconclusive = small, poorly fitted or top-dose-only effect; inactive = flat fitted curve, though single readings scatter.

The compounds below were run against Dual specificity protein kinase CLK4 (Homo sapiens) (UniProt Q9HAZ1) (assay: qHTS Assay for Inhibitors of CDC-like Kinase 4 (ADP-FP Assay) (AID 1795; also: nearly all actives have a fitted effect of over 60% in size;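 as to activity change, negative = inhibition: recombinant human CLK4 phosphorylating RS repeat peptide at 1 µM ATP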)). Settings: Transcreener ADP fluorescence polarization; series mostly up to 50 µM; activity change, negative = inhibition: at the top concentration.
Method: NIH Molecular Libraries Probe Production Centers Network [MLPCN] NIH Chemical Genomics Center [NCGC] MLPCN Grant: 1R03MH084827-01 Assay Submitter (PI): Tom Misteli NCGC Assay Overview: Clk4 (Invitrogen cat # PV3839) was assayed using ATP and the RS repeat peptide (AnaSpec cat # 61722) as substrates using Transcreener (trade mark), a competitive fluorescence polarization (FP) assay. For the present assay, we used the Orange TranscreenerTM ADP2 (BellBrooks Labs, Madison, Wis) detection system to monitor ADP production in the kinase reaction. […] This allows the ADP tracer to freely rotate leading to a decrease in the observed FP value. The amount of ADP produced can then be calculated using a calibration curve. The positive control for the assay was TG003 (Sigma-Aldrich, cat # 300801-52-9) which is a Clk4 inhibitor [2].
NCGC Assay Protocol Summary: Two uL/well of substrate-buffer solution (100 uM RS peptide, 1 uM ATP, 25 mM Tris pH7.5, 10 mM MgCl2, 0.5 mM EGTA, 2.5 mM DTT, 0.01% Triton X-100 final concentration) was dispensed into 1,536-well assay plates (Greiner, solid black medium-binding plates) with Aurora Discovery BioRAPTR Flying Reagent Dispenser (FRD; Beckton-Dickenson). Using a Kalypsys pin tool equipped with a 1,536-pin tool, 23 nL of compound solution was transferred to the assay plate. Two uL/well Clk4-buffer solution (6.25 nM Clk4, 25 mM Tris pH 7.5, 10 mM MgCl2, 0.5 mM EGTA, 2.5 mM DTT, 0.01% Triton X-100, final concentration) was then added using the FRD yielding a total kinase reaction volume of 4 uL/ well. Then 4 uL/well of detection mixture (4 nM orange fluorescent tracer, 1 ug/mL ADP antibody, final concentration) was then added after an hour and the polarization signal was measured using the EnVision plate reader (PerkinElmer, Waltham, MA) after 30 min of room temperature incubation using the following filters and program settings: BODIPY TMR FP dual Enh mirror (barcode 682); BODIPY-TMR 531 (barcode 105) excitation; BODIPY-TMR FP P/S polarized 595 nm filters (barcodes 210 and 211, respectively); 100% light; 150 flashes; 1.35 G-factor; Detector gains were 685 for the 1st detector; 630 for the 2nd detector.
% is scaled to controls: 0 for no effect and ±100 for the full control effect; potency is read from the fitted curve at half-maximal effect.

Dual specificity protein kinase CLK4 (Homo sapiens), sequence (Q9HAZ1 whole entry, looked up): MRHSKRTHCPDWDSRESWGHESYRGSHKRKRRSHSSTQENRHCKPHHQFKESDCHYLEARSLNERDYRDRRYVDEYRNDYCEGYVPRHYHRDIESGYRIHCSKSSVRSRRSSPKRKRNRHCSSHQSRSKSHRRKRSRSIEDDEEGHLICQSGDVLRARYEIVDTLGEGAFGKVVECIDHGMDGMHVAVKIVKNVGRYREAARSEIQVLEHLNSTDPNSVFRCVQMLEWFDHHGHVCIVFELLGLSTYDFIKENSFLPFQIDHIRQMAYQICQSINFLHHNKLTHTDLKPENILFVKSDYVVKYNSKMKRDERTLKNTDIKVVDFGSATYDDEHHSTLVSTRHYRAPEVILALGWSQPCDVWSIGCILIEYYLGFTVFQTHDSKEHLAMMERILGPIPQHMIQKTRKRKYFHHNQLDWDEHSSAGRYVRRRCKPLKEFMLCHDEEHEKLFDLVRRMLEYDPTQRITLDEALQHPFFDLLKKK

Activity change, negative = inhibition, inactive:
FC(F)(F)c1ccccc1-c1nc(NCc2cccnc2)c2ccccc2n1 -3.06%
Cn1c(=O)c(-c2ccc(Cl)cc2)nc2cncnc21 -4.59%
COc1ccc2[nH]cc(CCNc3ncncc3-c3ccccc3C(F)(F)F)c2c1 -3.19%
CN(C)c1nc(-c2ccc3c(c2)OCO3)nc2ccccc12 0.0766%
c1ccc2c(NCCN3CCOCC3)nc(-c3ccoc3)nc2c1 -9.33%
COc1ncc2nc(-c3ccccc3)c(=O)n(CCc3ccccc3)c2n1 8.21%
COc1ccc(Oc2ncc3nc(-c4cccc(C#N)c4)c(=O)n(CCC#N)c3n2)cc1 2.6%
CN1CCN(c2nc(-c3cccnc3)nc3ccccc23)CC1 -20.9%
O=c1c(-c2cccc(F)c2)nc2cncnc2n1Cc1ccc(F)cc1 7.97%
CN(C)Cc1ccccc1-c1ccc2ncnc(N(C)C)c2c1 -0.459%
CN(C)c1ncc2nc(CCc3ccccc3)c(=O)n(CCc3ccccc3)c2n1 6.58%
Cn1cc(-c2nc3cnc(N4CCNCC4)nc3n(C3CC3)c2=O)c2ccccc21 1.53%
COc1ccc(CNc2cc(-c3cccc(NS(C)(=O)=O)c3)ncn2)c(OC)c1 -5.05%
COCCn1c(=O)c(-c2cccc(C#N)c2)nc2cnc(OCc3ccccc3)nc21 12.2%
Cc1cnc(CNc2ncnc3ccc(-c4ccc(N(C)C)cc4)cc23)cn1 -1.99%
COc1ccc(-c2nc3cnc(N4CCOCC4)nc3n(-c3ccc(OC)cc3)c2=O)cc1 8.19%
COCCn1c(=O)c(-c2cc(F)cc(F)c2)nc2cnc(N3CCN(C)CC3)nc21 1.91%
CCNc1ncc2nc(CCc3ccccc3)c(=O)n(Cc3cccc(OC)c3)c2n1 11.1%
COCCn1c(=O)c(-c2cccc(C#N)c2)nc2cnc(Oc3cccc(Cl)c3)nc21 4.67%
CCNc1ncc2nc(-c3cccs3)c(=O)n(CCC#N)c2n1 5.44%
COCCn1c(=O)c(CCc2ccccc2)nc2cnc(Oc3ccccc3)nc21 4.23%
COc1ccc(Oc2ncc3nc(-c4cccc(C#N)c4)c(=O)n(Cc4cccc(OC)c4)c3n2)cc1 8.27%
COc1ccc(CNc2ncncc2-c2ccccc2OC)c(OC)c1 -6.22%
Cn1c(=O)c(-c2ccccc2)nc2cnc(N3CCOCC3)nc21 4.06%
Cc1nc2cnc(N3CCN(C)CC3)nc2n(CCc2ccccc2)c1=O 5.51%
COCCn1c(=O)c(-c2cccs2)nc2cnc(N3CCNCC3)nc21 1.38%
COc1cccc(-c2cncnc2NCCN2CCOCC2)c1 5.66%
COc1cccc(-c2cncnc2NCCc2c[nH]c3ccc(OC)cc23)c1 -1.36%
CN1CCN(c2ncc3nc(-c4cn(C)c5ccccc45)c(=O)n(CCC#N)c3n2)CC1 4.55%
COc1ccccc1-c1nccc(N2CCN(C)CC2)n1 2.23%
COc1ccccc1-c1nc(N2CCN(C)CC2)c2ccccc2n1 8.27%

Potency, active:
COc1ccc2[nH]cc(CCNc3ncncc3-c3ccc4c(c3)OCO4)c2c1 10 µM
COc1ccc2[nH]cc(CCNc3ncnc4ccc(-c5ccoc5)cc34)c2c1 0.562 µM
COc1cccc(-c2nc(NC3CC3)c3ccccc3n2)c1 2.82 µM
Cc1ccccc1-c1ccc2ncnc(-n3ccnc3)c2c1 3.98 µM
COc1ccccc1CNc1ncncc1-c1ccc2c(c1)OCO2 1 µM
c1ccc(CNc2nc(-c3cccnc3)nc3ccccc23)cc1 5.01 µM
c1ccc(Nc2nc(-c3ccoc3)nc3ccccc23)cc1 7.94 µM
COc1cccc(-c2ccc3ncnc(Nc4ccccc4)c3c2)c1 0.282 µM
COc1ccc2[nH]cc(CCNc3ncncc3-c3ccoc3)c2c1 3.55 µM
